Reference: PubChem BioAssay (NCI)
Compounds without any hit were thinned out: in the full panel of roughly 83,000, 20% have a hit.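 Percent growth is the endpoint: 0 to 100 indicates growth inhibition (40 means 60% inhibition), 0 means no net growth, and negative values indicate cell death.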 Values without a mark were called inactive. Activity calls are given as the source filed them. Rule for the calls: active = growth percent below 10; inactive = the rest.

How the values were obtained:
Assay in all cases: NCI-60 one-dose screen, 48 h (100 = growth as untreated, 0 = no growth, -100 = all killed)
Conditions in all cases: 10 µM unless noted
NCI-H23 lung = test system: NCI-H23 lung
NCI-H226 lung = test system: NCI-H226 lung
NCI-H322M lung = test system: NCI-H322M lung
HOP-62 NSCLC = test system: HOP-62 NSCLC
NCI-H460 lung = test system: NCI-H460 lung
NCI-H522 lung = test system: NCI-H522 lung
A549/ATCC NSCLC = test system: A549/ATCC NSCLC
786-0 renal = test system: 786-0 renal
COLO 205 colon = test system: COLO 205 colon
DU-145 prostate = test system: DU-145 prostate
K-562 leukemia = test system: K-562 leukemia
MALME-3M melanoma = test system: MALME-3M melanoma
MDA-MB-231 breast = test system: MDA-MB-231 breast
RXF 393 renal = test system: RXF 393 renal
SF-268 CNS = test system: SF-268 CNS
SF-295 CNS = test system: SF-295 CNS
SF-539 CNS = test system: SF-539 CNS
UACC-257 melanoma = test system: UACC-257 melanoma
M14 melanoma = test system: M14 melanoma

| Structure (SMILES) | growth (NCI-H23 lung) | growth (NCI-H226 lung) | growth (NCI-H322M lung) | growth (HOP-62 NSCLC) | growth (NCI-H460 lung) | growth (NCI-H522 lung) | growth (A549/ATCC NSCLC) | growth (786-0 renal) | growth (COLO 205 colon) | growth (DU-145 prostate) | growth (K-562 leukemia) | growth (MALME-3M melanoma) | growth (MDA-MB-231 breast) | growth (RXF 393 renal) | growth (SF-268 CNS) | growth (SF-295 CNS) | growth (SF-539 CNS) | growth (UACC-257 melanoma) | growth (M14 melanoma) |
| --- | --- | --- | --- | --- | --- | --- | --- | --- | --- | --- | --- | --- | --- | --- | --- | --- | --- | --- | --- |
| CCOc1cc(CNc2ccc(N3CCOCC3)c(C(=O)O)c2)ccc1OC | 100% | 93.4% | 94.8% | 103% | 102% | 99.3% | 93% | 112% | 104% | 101% | 101% | 105% | 92.3% | 99.3% | 97.8% | 104% | 104% | 93.9% | 96.5% |
| CC(=O)N1N=C(c2cccc(Nc3ccncc3)c2)CC1c1ccc2c(c1)OCO2 (stereo unspecified) | 87.4% | 94.6% | 105% | 89.4% | 101% | 96.5% | 93.9% | -93.4% (active) |  | 104% | 27.4% | 74.9% | 86.9% |  | 91.8% | 89.9% | 77.9% | 100% | -69.4% (active) |
| CC(=O)NCCCS(=O)(=O)O | 101% | 119% | 107% | 105% | 101% | 83.4% | 114% | 99.6% | 105% | 118% | 94.8% | 106% | 102% |  | 111% | 94.6% | 99.5% | 104% | 111% |
| CC(=O)c1c(C)[nH]c(-c2nc3ccc(N4CCN(C)CC4)cc3[nH]2)c1-c1ccccc1 | 53% | 55.2% | 41.6% | 33.3% | 52.3% | 25.4% | 38.1% | 85.9% | 16.1% | 59.7% | 24.7% | 23.7% | 32% |  | 53.6% | 38.1% | 24.9% | 48.4% | 94.7% |
| Cc1c([N+](=O)[O-])cc(C(C)(C)C)cc1[N+](=O)[O-] | 97.4% | 91.3% | 117% | 76.2% | 102% | 60.2% | 81.8% | 104% | 114% | 107% | 112% | 118% | 107% |  | 93.3% | 97.6% | 104% | 85.4% | 107% |
| O=S(=O)(NCCNc1nccc(-c2c(-c3ccc(F)c(O)c3)nc3sccn23)n1)c1ccccc1 | 72.2% | 99.8% | 96.1% | 98.9% | 75.3% | 59.3% | 81.8% | 113% | 33.9% | 77.5% | 37.2% | 1.46% (active) | 51.6% |  | 84.5% | 110% | 94.3% | 16.2% | 14.5% |
| COc1ccc(C(=O)c2cc(C)c(OC)c(C)c2)c(OC)c1N(C(=O)C(Cl)Cl)C(=O)C(Cl)Cl | 21.9% | 15.9% | 41.5% | 17.7% | 2% (active) | 11% | 13.6% | 14.1% |  | 1.52% (active) | 8.2% (active) | 58.2% | 13.2% | 41.2% | 30.6% | 7.31% (active) | -16% (active) | 48.3% | -14.8% (active) |
| Cc1ccc(Nc2cc(=S)nc(N)[nH]2)cc1C | 90.8% | 97.1% | 98.1% | 89.3% | 103% | 91.1% | 99.9% | 98.9% | 112% | 102% | 92.9% | 100% | 80.6% | 107% | 100% | 98.6% | 96.4% | 103% | 93.7% |
| CC(C)Cc1ccc(C(C)C(=O)NCc2c[nH]c3ccc(Cl)cc23)cc1 (stereo unspecified) | 98% | 92.3% | 99.7% | 99.7% | 99.7% | 87.2% | 89% | 95.8% |  | 103% | 71.3% | 98.8% | 82.2% | 87.8% | 89.3% | 88.3% | 100% | 99.4% | 92.4% |
| CN(C)C(=O)c1cc2cnc(Nc3ccc(-c4csc5c(=O)cc(N6CCOCC6)oc45)cc3)nc2n1C1CCCC1 | -10.2% (active) | 2.17% (active) | -29% (active) | -30.4% (active) | -26.4% (active) | -65.1% (active) | -36.8% (active) | -1.22% (active) | -84.3% (active) | -97.1% (active) | 2.96% (active) | -67.9% (active) | -7.21% (active) | -85.8% (active) | -2.94% (active) | -36.9% (active) | -70.2% (active) | -81.5% (active) | -73.4% (active) |
| COc1cc(C2CC(c3cccc(Nc4ccncc4)c3)=NN2C(C)=O)cc(OC)c1OC (stereo unspecified) | 104% | 96.8% | 102% | 91.1% | 103% | 77.9% | 98.5% | 88% |  | 107% | 34.7% | 80% | 92.8% |  | 94.4% | 94.9% | 89.1% | 91.5% | 100% |
| CCCCCCCCOc1ccc(/C=N/Nc2cc(C)nc3ccc(Cl)cc23)cc1 | 65.2% | 87.2% | 42.2% | -46.5% (active) | -63.4% (active) | -56.7% (active) | -37.3% (active) | -94% (active) | -36.2% (active) | -87.3% (active) | -52.6% (active) | 91% | -59.3% (active) | -68.9% (active) | 104% | -72.8% (active) | -81% (active) | 116% | 87.7% |
| COc1ccc(/C(=C\c2ccccc2)C(=O)O)cc1OC | 93.6% | 83.5% | 98% | 2.18% (active) | 101% | 101% | 102% | 104% | 100% | 108% | 134% | 95.9% | 89.1% | 104% | 103% | 101% | 103% | 99.2% | 98.3% |
| COc1ccncc1C#Cc1cncc(C(=O)Nc2ccc(CN3CCN(C)CC3)c(C(F)(F)F)c2)c1 | 28% | 3.6% (active) | 37.3% | 38.9% | 8.17% (active) | 30.9% | 36.9% | 46.9% |  | 35.4% | 5.84% (active) | -28% (active) | 9.91% (active) |  | 39.8% | 49.7% | 1.56% (active) | 46.5% | -3.19% (active) |
| CC(C)(C)OC(=O)N1CCN(c2ccc(N)cc2)C(=O)C1 | 97.7% | 100% | 107% | 106% | 111% | 107% | 104% | 100% | 113% | 115% | 99.9% | 106% | 98.8% | 110% | 103% | 98.2% | 107% | 107% | 101% |
| C#Cc1cccc(NC(=O)Nc2ccc(NC(=O)CCl)cc2)c1 | -66.6% [8.25 µM] (active) | -27.4% [8.25 µM] (active) | 86.8% [8.25 µM] | -6.94% [8.25 µM] (active) | -23.9% [8.25 µM] (active) | -70.8% [8.25 µM] (active) | 45.3% [8.25 µM] | -71.5% [8.25 µM] (active) | -58.2% [8.25 µM] (active) | 22.3% [8.25 µM] | 3.37% [8.25 µM] (active) | -80.5% [8.25 µM] (active) | -72.6% [8.25 µM] (active) |  | -82.9% [8.25 µM] (active) | 79.5% [8.25 µM] | -99.6% [8.25 µM] (active) | 35.1% [8.25 µM] | 4.51% [8.25 µM] (active) |
